This test has as its system zebrafish Glucocorticoid Receptor (GR), gene 553740. The experiment in a line: ATG_zfGR_EcoTox2: Attagene TRANS-FACTORIAL EcoTox-2 HepG2 Assay for zebrafish Glucocorticoid Receptor (GR). As for the experimental part:
ATG_EcoTox2 is a cell-based, multiplexed assay created by modifying the existing Attagene TRANS-FACTORIAL system to include a panel of nuclear receptors from some or all the following species: human (Homo sapiens), african clawed frog (Xenopus laevis), rainbow trout (Oncorhynchus mykiss), japanese medaka (Oryzias latipes), and zebrafish (Danio rerio). The ECOTOX2-FACTORIAL format uses HepG2, a human liver cell line, with measurements taken at 24 hours after chemical dosing in a 24-well plate. ATG_zfGR_EcoTox2 is one of 29 assay components calculated in the ATG_EcoTox2 assay. It is designed to make measurements of mRNA induction, a form of inducible reporter, as detected with fluorescence intensity signals by Reverse transcription polymerase chain reaction (RT-PCR) and Capillary electrophoresis technology.The assay endpoint ATG_zfGR_EcoTox2 was analyzed in the positive analysis fitting direction relative to DMSO as the negative control and baseline of activity. Using a type of inducible reporter, measures of mRNA for gain-of-signal activity can be used to understand the reporter gene at the transcription factor-level as they relate to the gene for glucocorticoid receptor. Furthermore, this assay endpoint can be referred to as a primary readout, because this assay has produced multiple assay endpoints where this one serves a reporter gene function. To generalize the intended target to other relatable targets, this assay endpoint is annotated to the nuclear receptor intended target family, where the subfamily is steroidal.
Human liver HepG2 cells are transiently transfected with multiple reporter transcription units (MRTUs) in 6-well plates using FuGene 6 reagent (Roche; 3 ml FuGene/1 mg DNA). The MRTU constructs are regulated by a cis-regulating element (promoter). Each RTU expresses a GAL4-UAS that regulates the transcription of a nearby target reporter gene sequence. A major difference between the CIS and TRANS system is that in CIS activities of endogenous TFs are measured, whereas the TRANS assay evaluates changes in activities of exogenous, chimeric NR-Gal4 proteins. […] At the end of 24 hour incubation, total RNA was isolated using TriZol reagent (Invitrogen). The isolated RNA is then reverse-transcribed using oligo(dT) primer and Mo-MLV reverse transcriptase (Invitrogen) with DNAse I (Ambion) treatment for 30 min. The one-tenth of the produced cDNA was amplified by PCR using Taq DNA polymerase (Invitrogen) and two reporter sequence-specific primers. The PCR products were fluorescently labeled by primer extension with 6-arboxyfluorescein (6-FAM) 5'-labeled reporter sequence-specific primer (2 min at 95 C, 20 s at 68 C and 10 min at 72 C) and these products were digested with 5U of HpaI (New England Biolabs) for 2h at 37 C. The fragments were purified using Qiaquick PCR columns (Qiagen), analyzed on an ABI 3130xL genetic analyzer (Applied Biosystems) with peak positions identified by using a set of X-rhodamine (ROX)-labeled MapMarker1000 molecular weight standards (BioVentures). The raw capillary electrophoresis data was processed using Attagraph software (Attagene).

We go through 7 compounds from PubChem BioAssay AID2284345 (EPA ToxCast).

The structures appear in SMILES notation. Inconclusive results are not listed. Activity calls are given as the source filed them. How the source made its calls: active means hit-call score of the fitted dose curve at least 0.9, where 1 is the maximum; inconclusive means response in the unintended direction; inactive means score below 0.9.

For the compound `CC(C)OC(=O)C(C)(C)Oc1ccc(C(=O)c2ccc(Cl)cc2)cc1`, the compound was classed as inactive.
Same read-out and setting: to `Cc1c(C)c2c(c(C)c1O)CCC(C)(COc1ccc(CC3SC(=O)NC3=O)cc1)O2` (configuration not stated) belongs “inactive”; to `Cc1ccc(C)c(OCCCC(C)(C)C(=O)O)c1`, “inactive”.
On the same count and under the same terms, for `CN(CCOc1ccc(CC2SC(=O)NC2=O)cc1)c1ccccn1` (configuration not stated) the value was “inactive”; for `CC(C)(Oc1ccc(Cl)cc1)C(=O)O`, “inactive”; for `C[C@]12C=CC(=O)C=C1CC[C@@H]1[C@@H]2C(=O)C[C@@]2(C)[C@H]1CC[C@]2(O)C(=O)CO`, “inactive”.
Usually AC50 stands for the concentration at which the activity in the assay is half-maximal. In the case of `C[C@@H]1C[C@H]2[C@@H]3CCC4=CC(=O)C=C[C@]4(C)[C@@]3(F)[C@@H](O)C[C@]2(C)[C@@]1(O)C(=O)COP(=O)(O)O`, the AC50 was 4.57 nM (active).
